Broadly, the AC50 is the concentration giving half of the maximal activity seen.

The target of experiment [1] is Hepatocyte nuclear factor 3-beta (Homo sapiens) (UniProt Q9Y261). Description: ATG_FoxA2_CIS: Attagene CIS-FACTORIAL HepG2 Assay for human Forkhead box A2 (FOXA2) (AID 2282942). The following applies: HepG2 cis-reporter transcription factor activity, 24 h; actives raise or lower the signal. The gist of the method:
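Endogenous transcription factor activity was read in HepG2 cells carrying transiently transfected cis-promoter reporter units. After 24 h dosing, reporter mRNA was quantified by RT-PCR and capillary electrophoresis, and values fitted bidirectionally versus DMSO.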

Experiment [2] has as its target Heat shock factor protein 1 (Homo sapiens) (UniProt Q00613). Description: ATG_HSE_CIS: Attagene CIS-FACTORIAL HepG2 Assay for human Heat Shock Transcription Factor 1 (HSE) (AID 2282953). The following applies: HepG2 HSE cis-reporter, Attagene RNA transcription; actives raise or lower the signal. The gist of the method: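 Using HepG2 with transfected cis-driven reporter constructs, compound effects on endogenous factor activity are scored as reporter mRNA change at 24 h. Detection: RT-PCR, HpaI digestion, capillary electrophoresis; bidirectional fitting to DMSO.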

Experiment [3] in a line: ATG_RORE_CIS: Attagene CIS-FACTORIAL HepG2 Assay for human RAR-related Orphan Receptor Element (RORE) (AID 2282959). The following applies: HepG2 Attagene cis-factorial RORE reporter, mRNA; actives raise or lower the signal. The gist of the method: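 Cells were HepG2 carrying transfected cis-regulated reporter constructs, dosed for 24 hours. Total RNA was reverse-transcribed and reporter cDNA amplified, fluorescently labeled and sized by capillary electrophoresis. Activity was fitted bidirectionally relative to DMSO.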

Experiment [4] is described as follows: ATG_Sox_CIS: Attagene CIS-FACTORIAL HepG2 Assay for human SRY-box transcription factor (SOX) (AID 2282960). The conditions noted are these: HepG2 Attagene cis-factorial SOX reporter, mRNA; actives raise or lower the signal. The gist of the method:
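Transient MRTU transfection of HepG2; 24 h compound incubation; TriZol RNA, oligo(dT) RT, PCR, 6-FAM primer extension, HpaI cut, CE. Bidirectional fit, DMSO = baseline.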

Experiment [5] deals with Transcription factor Sp1 (Homo sapiens) (UniProt P08047). As to the kind of experiment: ATG_Sp1_CIS: Attagene CIS-FACTORIAL HepG2 Assay for human Specificity Protein 1 (Sp1) (AID 2282961). The following applies: HepG2 Sp1 cis-reporter transcription, actives raise or lower the signal. The gist of the method: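 Endogenous Sp1 activity was gauged in human liver HepG2 cells bearing transfected reporter units under a cis-regulating promoter. After 24 h dosing, reporter mRNA was quantified by RT-PCR with capillary electrophoresis, and activity fitted bidirectionally versus DMSO.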

Experiment [6] is described as follows: ATG_SREBP_CIS: Attagene CIS-FACTORIAL HepG2 Assay for human Sterol Regulatory Element Binding (SREBP) (AID 2282962). The following applies: HepG2 Attagene cis-factorial SREBP reporter, mRNA; actives raise or lower the signal. The gist of the method: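 HepG2 cells transiently transfected with multiplexed cis-promoter reporter units sensing endogenous transcription factors; reporter mRNA measured 24 h after dosing by RT-PCR, 6-FAM labeling, HpaI digestion and capillary electrophoresis. Bidirectional fit versus DMSO.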

Experiment [7] has as its target Signal transducer and activator of transcription 3 (Homo sapiens) (UniProt P40763). Description: ATG_STAT3_CIS: Attagene CIS-FACTORIAL HepG2 Assay for human Signal Transducer and Activator of Transcription 3 (STAT3) (AID 2282963). The following applies: HepG2, Attagene cis-factorial STAT3 reporter transcription; actives raise or lower the signal. The procedure, abridged:
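HepG2 cells transiently transfected with multiple cis-element-driven reporter units report endogenous transcription factor activity. After 24 h compound exposure, reporter mRNA is measured by RT-PCR, 6-FAM labelling, HpaI digestion and capillary electrophoresis. Fitted bidirectionally versus DMSO.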

Experiment [8] in a line: ATG_TA_CIS: Attagene CIS-FACTORIAL HepG2 Assay for human TA Basal Promoter (AID 2282964). The conditions noted are these: HepG2 Attagene CIS-factorial TA basal promoter reporter; actives raise or lower the signal. The gist of the method: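 Transient MRTU transfection of HepG2 preceded 24 h compound exposure. Reporter mRNA levels were then read by RT-PCR with capillary electrophoresis, and this background-control endpoint was fitted bidirectionally to DMSO.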

The nature of experiment [9]: ATG_TCF_b_cat_CIS: Attagene CIS-FACTORIAL HepG2 Assay for human T-Cell-Factor with beta-catenin (TCF/b-cat) (AID 2282965). The conditions noted are these: HepG2 TCF/beta-catenin cis-reporter transcription, actives raise or lower the signal. The procedure, abridged: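 HepG2 cells transiently transfected with cis-promoter-driven multiplexed reporter units; reporter mRNA measured 24 h after dosing by RT-PCR, FAM labelling, HpaI digestion and capillary electrophoresis. Bidirectional fitting relative to DMSO baseline.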

Experiment [10] in a line: ATG_TAL_CIS: Attagene CIS-FACTORIAL HepG2 Assay for human TAL Basal Promoter (AID 2282966).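 Also: background control endpoint measuring basal TAL promoter reporter mRNA not a specific factor.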 The following applies: HepG2 Attagene cis-factorial TAL promoter reporter; actives raise or lower the signal. The gist of the method:
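In this cell-based multiplex, HepG2 liver cells bearing cis-promoter reporter constructs are dosed for 24 hours. Total RNA is reverse-transcribed and amplified, labelled fragments are sized by capillary electrophoresis, and signal changes are fitted bidirectionally versus DMSO.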

Experiment [11] concerns the target Transcriptional activator Myb (Homo sapiens) (UniProt P10242). Description: ATG_Myb_CIS: Attagene CIS-FACTORIAL HepG2 Assay for human Myeloblastosis (Myb) Proto-Oncogene Transcription Factor (AID 2282986). The following applies: HepG2 Attagene CIS-FACTORIAL Myb reporter transcription; actives raise or lower the signal. The procedure, abridged: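 Steps: transfect HepG2 with cis-regulated reporter units; dose with chemical for 24 h; isolate RNA, reverse-transcribe, PCR-amplify and FAM-label reporter sequences; digest with HpaI; resolve by capillary electrophoresis. Activity fitted in both directions relative to DMSO.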

In experiment [12] the target is Nuclear respiratory factor 1 (Homo sapiens) (UniProt Q16656). Description: ATG_NRF1_CIS: Attagene CIS-FACTORIAL HepG2 Assay for human Nuclear Respiratory Factor 1 (NRF1) Orphan Gene (AID 2282987). The conditions noted are these: HepG2 NRF1 cis-element reporter, Attagene multiplex; actives raise or lower the signal. The gist of the method: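 Fluorescence intensity of labelled reporter cDNA fragments, resolved by capillary electrophoresis, served as readout for NRF1 cis-element activity. Transiently transfected HepG2 cells were dosed for 24 hours; activity in either direction was fitted against DMSO negative control.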

Experiment [13] is described as follows: ATG_NFI_CIS: Attagene CIS-FACTORIAL HepG2 Assay for human Nuclear Factor I (NFI) (AID 2282989). The following applies: HepG2 cis-regulatory reporter, NFI response element transcription; actives raise or lower the signal. The gist of the method:
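Reporter transcription driven by endogenous transcription factors in HepG2 cells; 24 h treatment. Quantitation by labelled RT-PCR fragments on capillary electrophoresis, gain- or loss-of-signal relative to DMSO.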

Experiment [14] deals with Myc proto-oncogene protein (Homo sapiens) (UniProt P01106). As to the kind of experiment: ATG_Myc_CIS: Attagene CIS-FACTORIAL HepG2 Assay for human Myelocytomatosis (Myc) Proto-Oncogene Transcription Factor (AID 2282990). The conditions noted are these: HepG2, Attagene cis-reporter transcription factor activity; actives raise or lower the signal. The gist of the method:
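Transiently transfected HepG2 cells bearing cis-promoter reporter units for endogenous transcription factors; 24 h exposure. Reporter mRNA measured by RT-PCR, 6-FAM primer extension, HpaI cut and capillary electrophoresis; bidirectional fit relative to DMSO.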

Experiment [15] in a line: ATG_NRF2_ARE_CIS: Attagene CIS-FACTORIAL HepG2 Assay for human Nuclear Factor Erythroid 2 Related Factor 2 (NFR2) response to Antioxidant Response Elements (ARE) (AID 2282992).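 As to AC50: reporter mRNA level measured by RT-PCR and capillary electrophoresis fluorescence.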 The following applies: HepG2 Attagene ARE/NRF2 reporter, transcription factor activity; actives raise or lower the signal. The procedure, abridged: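 HepG2 cells transiently transfected with multiplexed cis-element reporter constructs, 24 h after chemical dosing; reporter mRNA quantified by RT-PCR, fluorescent primer extension, HpaI digestion and capillary electrophoresis. Bidirectional fit relative to DMSO.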

Experiment [16] in a line: ATG_Oct_MLP_CIS: Attagene CIS-FACTORIAL HepG2 Assay for human Octamer-Binding Transcription Factor (Oct) (AID 2282993). The following applies: HepG2 Attagene cis-factorial Oct reporter, mRNA; actives raise or lower the signal. The procedure, abridged: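 Transfected HepG2 cells, 24 h treatment. Reporter mRNA quantified by RT-PCR–capillary electrophoresis; bidirectional fitting against DMSO.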

Experiment [17] deals with Cellular tumor antigen p53 (Homo sapiens) (UniProt P04637). Description: ATG_p53_CIS: Attagene CIS-FACTORIAL HepG2 Assay for human p53 Transcription Factor (AID 2282994). The following applies: HepG2 p53 cis-element reporter, Attagene mRNA; actives raise or lower the signal. The procedure, abridged: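 HepG2 cells transiently transfected with cis-regulated multiple reporter transcription units, dosed 24 h. Reporter mRNA measured by RT-PCR, 6-FAM primer extension, HpaI digestion and capillary electrophoresis; bidirectional fit relative to DMSO.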

The target in experiment [18] is Nuclear receptor subfamily 1 group I member 2 (Homo sapiens) (UniProt O75469). Description: ATG_PXR_TRANS: Attagene TRANS-FACTORIAL HepG2 Assay for human Pregnane X Receptor (PXR) (AID 2283008; active = hit-call score of the fitted dose curve at least 0.9, where 1 is the maximum). The procedure, abridged:
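HepG2 cells transiently transfected with GAL4-UAS reporter units and PXR-Gal4 chimera, exposed 24 h. Reporter mRNA quantified by RT-PCR, fluorescent labelling, HpaI digestion and capillary electrophoresis; gain of signal vs DMSO.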

Experiment [19] is described as follows: ATG_XTT_Cytotoxicity: Cytotoxicity Assessment in the Attagene TRANS-FACTORIAL HepG2 Assay (AID 2283584; active = hit-call score of the fitted dose curve at least 0.9, where 1 is the maximum). The gist of the method:
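XTT readout of cell number in transfected HepG2 cells, 24 h post-dosing; DMSO serves as negative control and baseline, with activity taken as loss of viability signal.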

Experiment [20] in a line: ATG_VDRE_CIS: Attagene CIS-FACTORIAL HepG2 Assay for human Vitamin D Receptor Element (VDRE) (AID 2282968). The following applies: HepG2 VDRE cis-reporter transcription, actives raise or lower the signal. The procedure, abridged:
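Transiently transfected HepG2 cells carrying cis-regulated reporter transcription units were exposed for 24 h. Reporter mRNA was measured by RT-PCR with fluorescent labelling and capillary electrophoresis, and fitted in both directions against DMSO.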

Structures are written as SMILES. Records with an inconclusive call do not appear. The source made the active and inactive calls. The calls were made as follows, unless noted: active = hit-call score of the fitted dose curve at least 0.9, where 1 is the maximum; inactive = score below 0.9.

Sequence of Heat shock factor protein 1 (Homo sapiens) (Q00613 whole entry, looked up): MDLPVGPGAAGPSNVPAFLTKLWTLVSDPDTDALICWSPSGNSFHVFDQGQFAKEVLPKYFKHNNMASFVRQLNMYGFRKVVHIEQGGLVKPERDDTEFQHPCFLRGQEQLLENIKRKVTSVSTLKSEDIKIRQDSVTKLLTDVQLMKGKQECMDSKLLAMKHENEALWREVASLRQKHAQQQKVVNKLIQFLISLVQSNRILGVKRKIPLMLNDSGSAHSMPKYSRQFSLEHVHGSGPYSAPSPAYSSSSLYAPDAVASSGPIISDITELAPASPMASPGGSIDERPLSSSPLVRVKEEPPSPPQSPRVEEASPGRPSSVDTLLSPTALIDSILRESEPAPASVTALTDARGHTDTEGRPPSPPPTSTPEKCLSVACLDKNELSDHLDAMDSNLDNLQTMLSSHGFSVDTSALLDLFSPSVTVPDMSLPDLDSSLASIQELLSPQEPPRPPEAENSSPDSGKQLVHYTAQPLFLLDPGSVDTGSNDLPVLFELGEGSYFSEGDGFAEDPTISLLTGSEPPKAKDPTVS
Sequence of Transcriptional activator Myb (Homo sapiens) (P10242 whole entry, looked up): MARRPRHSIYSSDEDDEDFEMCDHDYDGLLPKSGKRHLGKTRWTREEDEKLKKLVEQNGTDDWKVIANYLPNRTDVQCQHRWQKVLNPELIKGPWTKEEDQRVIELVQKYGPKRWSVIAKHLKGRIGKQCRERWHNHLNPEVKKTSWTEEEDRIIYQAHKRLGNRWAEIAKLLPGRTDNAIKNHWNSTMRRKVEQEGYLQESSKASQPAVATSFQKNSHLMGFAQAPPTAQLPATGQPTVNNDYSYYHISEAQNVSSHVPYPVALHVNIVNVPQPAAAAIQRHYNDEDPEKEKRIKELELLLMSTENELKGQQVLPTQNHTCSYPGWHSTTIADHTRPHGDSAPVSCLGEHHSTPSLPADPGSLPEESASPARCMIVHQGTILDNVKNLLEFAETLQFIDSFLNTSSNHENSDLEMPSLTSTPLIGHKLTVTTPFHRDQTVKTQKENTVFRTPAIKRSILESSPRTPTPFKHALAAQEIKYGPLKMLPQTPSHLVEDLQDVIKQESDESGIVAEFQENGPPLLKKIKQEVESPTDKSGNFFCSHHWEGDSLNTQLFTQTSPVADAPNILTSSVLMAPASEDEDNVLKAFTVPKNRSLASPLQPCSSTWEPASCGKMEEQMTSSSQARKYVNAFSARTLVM
Sequence of Signal transducer and activator of transcription 3 (Homo sapiens) (P40763 whole entry, looked up): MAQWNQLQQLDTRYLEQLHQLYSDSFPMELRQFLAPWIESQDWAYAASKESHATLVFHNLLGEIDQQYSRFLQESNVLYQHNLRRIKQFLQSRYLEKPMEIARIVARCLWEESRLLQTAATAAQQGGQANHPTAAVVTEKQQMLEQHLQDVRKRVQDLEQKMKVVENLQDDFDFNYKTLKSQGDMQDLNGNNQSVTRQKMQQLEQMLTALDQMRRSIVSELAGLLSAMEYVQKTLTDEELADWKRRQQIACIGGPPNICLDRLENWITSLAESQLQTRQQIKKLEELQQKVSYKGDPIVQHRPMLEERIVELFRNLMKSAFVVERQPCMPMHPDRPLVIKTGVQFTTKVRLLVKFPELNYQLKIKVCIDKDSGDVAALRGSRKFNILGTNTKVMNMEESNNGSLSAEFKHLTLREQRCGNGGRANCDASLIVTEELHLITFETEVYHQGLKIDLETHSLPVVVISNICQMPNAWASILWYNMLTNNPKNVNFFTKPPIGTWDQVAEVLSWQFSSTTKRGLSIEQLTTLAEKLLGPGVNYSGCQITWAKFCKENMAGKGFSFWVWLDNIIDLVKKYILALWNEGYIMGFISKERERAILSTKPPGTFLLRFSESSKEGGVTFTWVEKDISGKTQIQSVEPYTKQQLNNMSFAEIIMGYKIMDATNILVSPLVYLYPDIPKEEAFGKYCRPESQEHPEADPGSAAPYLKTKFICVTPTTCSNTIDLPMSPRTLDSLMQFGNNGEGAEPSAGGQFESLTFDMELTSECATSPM
Sequence of Nuclear respiratory factor 1 (Homo sapiens) (Q16656 whole entry, looked up, the tested form may be a part): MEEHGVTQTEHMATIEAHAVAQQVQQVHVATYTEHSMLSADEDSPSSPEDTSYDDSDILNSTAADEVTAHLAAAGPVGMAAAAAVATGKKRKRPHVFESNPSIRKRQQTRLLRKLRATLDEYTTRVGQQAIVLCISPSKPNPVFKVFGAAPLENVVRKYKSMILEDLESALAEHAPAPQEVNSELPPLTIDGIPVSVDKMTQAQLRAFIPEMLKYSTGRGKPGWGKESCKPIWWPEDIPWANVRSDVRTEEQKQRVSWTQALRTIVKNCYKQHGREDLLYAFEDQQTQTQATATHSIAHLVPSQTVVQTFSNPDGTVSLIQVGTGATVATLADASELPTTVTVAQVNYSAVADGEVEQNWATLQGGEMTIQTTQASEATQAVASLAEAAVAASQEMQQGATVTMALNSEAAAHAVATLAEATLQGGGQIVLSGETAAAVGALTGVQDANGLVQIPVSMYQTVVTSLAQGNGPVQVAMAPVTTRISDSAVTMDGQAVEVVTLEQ
Sequence of Transcription factor Sp1 (Homo sapiens) (P08047 whole entry, looked up): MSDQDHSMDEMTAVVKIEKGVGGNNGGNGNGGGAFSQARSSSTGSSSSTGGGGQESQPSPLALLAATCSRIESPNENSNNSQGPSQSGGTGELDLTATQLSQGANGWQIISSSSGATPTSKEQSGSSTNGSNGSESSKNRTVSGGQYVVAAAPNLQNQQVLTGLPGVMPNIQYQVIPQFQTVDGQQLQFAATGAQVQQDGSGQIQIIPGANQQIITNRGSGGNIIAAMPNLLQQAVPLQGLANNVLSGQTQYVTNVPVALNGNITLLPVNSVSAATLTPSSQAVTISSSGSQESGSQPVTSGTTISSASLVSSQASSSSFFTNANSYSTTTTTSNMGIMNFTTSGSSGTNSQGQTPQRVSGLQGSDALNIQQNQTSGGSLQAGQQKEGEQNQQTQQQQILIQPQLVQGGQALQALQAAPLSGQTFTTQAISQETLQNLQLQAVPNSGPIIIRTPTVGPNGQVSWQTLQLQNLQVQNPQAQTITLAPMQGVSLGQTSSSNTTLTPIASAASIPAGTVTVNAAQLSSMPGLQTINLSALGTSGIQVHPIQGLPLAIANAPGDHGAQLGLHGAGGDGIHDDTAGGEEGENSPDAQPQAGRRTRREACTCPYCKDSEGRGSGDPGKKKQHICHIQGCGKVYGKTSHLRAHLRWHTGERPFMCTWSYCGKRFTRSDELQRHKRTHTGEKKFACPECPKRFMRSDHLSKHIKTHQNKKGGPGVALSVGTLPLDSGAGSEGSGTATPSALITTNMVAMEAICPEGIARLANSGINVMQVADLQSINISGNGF
Sequence of Cellular tumor antigen p53 (Homo sapiens) (P04637 whole entry, looked up): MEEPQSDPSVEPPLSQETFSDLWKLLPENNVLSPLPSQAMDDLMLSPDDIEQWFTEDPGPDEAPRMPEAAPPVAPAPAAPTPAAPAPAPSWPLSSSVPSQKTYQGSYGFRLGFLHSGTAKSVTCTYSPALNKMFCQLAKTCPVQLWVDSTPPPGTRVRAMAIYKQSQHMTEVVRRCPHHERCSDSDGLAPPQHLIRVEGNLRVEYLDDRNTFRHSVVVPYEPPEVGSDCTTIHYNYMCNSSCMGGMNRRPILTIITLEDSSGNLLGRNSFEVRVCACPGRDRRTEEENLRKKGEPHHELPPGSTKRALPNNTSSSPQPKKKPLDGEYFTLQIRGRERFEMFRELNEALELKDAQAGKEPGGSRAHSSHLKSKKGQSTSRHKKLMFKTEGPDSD
Sequence of Hepatocyte nuclear factor 3-beta (Homo sapiens) (Q9Y261 whole entry, looked up): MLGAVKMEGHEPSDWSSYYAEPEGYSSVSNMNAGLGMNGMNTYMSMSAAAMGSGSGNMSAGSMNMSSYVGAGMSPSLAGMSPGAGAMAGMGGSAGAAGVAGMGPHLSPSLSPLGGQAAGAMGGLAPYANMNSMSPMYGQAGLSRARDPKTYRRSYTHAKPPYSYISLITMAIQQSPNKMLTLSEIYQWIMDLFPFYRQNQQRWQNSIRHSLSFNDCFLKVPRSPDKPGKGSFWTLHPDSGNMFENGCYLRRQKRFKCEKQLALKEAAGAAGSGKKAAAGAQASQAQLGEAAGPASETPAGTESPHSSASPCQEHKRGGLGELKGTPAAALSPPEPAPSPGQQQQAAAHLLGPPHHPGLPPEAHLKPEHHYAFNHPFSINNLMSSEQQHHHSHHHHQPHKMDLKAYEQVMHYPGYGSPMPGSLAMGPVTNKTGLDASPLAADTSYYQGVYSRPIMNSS
Sequence of Myc proto-oncogene protein (Homo sapiens) (P01106 whole entry, looked up): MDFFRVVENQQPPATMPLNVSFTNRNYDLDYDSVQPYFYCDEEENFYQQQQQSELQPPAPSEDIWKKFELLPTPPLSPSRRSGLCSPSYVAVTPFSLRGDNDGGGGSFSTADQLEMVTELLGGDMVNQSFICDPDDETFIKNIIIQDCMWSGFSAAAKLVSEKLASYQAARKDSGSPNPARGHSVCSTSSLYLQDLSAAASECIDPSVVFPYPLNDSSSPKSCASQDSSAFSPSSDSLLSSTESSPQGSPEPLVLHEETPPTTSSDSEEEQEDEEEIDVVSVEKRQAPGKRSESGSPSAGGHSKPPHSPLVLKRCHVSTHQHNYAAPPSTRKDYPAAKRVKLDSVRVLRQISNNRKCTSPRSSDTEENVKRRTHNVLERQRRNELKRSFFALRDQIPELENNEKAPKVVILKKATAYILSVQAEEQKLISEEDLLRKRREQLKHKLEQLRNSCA
Sequence of Nuclear receptor subfamily 1 group I member 2 (Homo sapiens) (O75469 whole entry, looked up, the tested form may be a part): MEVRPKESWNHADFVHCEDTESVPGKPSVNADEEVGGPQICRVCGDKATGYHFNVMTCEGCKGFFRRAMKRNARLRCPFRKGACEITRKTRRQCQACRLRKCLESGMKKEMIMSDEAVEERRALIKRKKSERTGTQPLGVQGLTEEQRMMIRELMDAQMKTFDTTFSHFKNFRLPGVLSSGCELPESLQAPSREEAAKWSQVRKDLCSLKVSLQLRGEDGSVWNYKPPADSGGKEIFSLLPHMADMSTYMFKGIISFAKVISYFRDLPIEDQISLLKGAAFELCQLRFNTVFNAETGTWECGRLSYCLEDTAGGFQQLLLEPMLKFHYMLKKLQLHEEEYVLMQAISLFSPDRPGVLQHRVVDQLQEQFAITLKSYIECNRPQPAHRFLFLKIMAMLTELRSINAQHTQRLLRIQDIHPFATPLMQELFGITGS

Regarding `Oc1ccc(Cl)cc1C1CCCC1`, the call in [1], in experiment [2], in experiment [3], in experiment [7], in experiment [8] and in experiment [11] was inactive. Further, in experiment [19], the call was inactive. Also, the AC50 in [4] was 37.5 µM (active); in experiment [5] it was 33.4 µM (active); in [6] it was 25.6 µM (active); in experiment [9] it was 61.4 µM (active); in [10], 54.9 µM (active); in [12] it was 44.1 µM (active). For the same compound, the AC50 was 33.4 µM (active) in experiment [13]; 16.6 µM (active) in [14]; 12.9 µM (active) in experiment [15]; 47.9 µM (active) in experiment [16]; 56.7 µM (active) in [17]; 9.24 µM (active) in experiment [18].
For the compound `COC(OC)C(C)c1ccccc1` (centres undefined), the compound was called inactive in experiment [1], in experiment [2], in experiment [3], in [4], in experiment [5] and in experiment [6]. The call in experiment [7], in experiment [8], in [9], in [10], in [20] and in experiment [11] was inactive. Besides, the outcome in experiment [12], in experiment [13], in experiment [14], in [15], in experiment [16] and in experiment [17] was inactive. In addition, the compound was called inactive in [18] and in experiment [19].
On to `CN1CCCC1`, for which the compound was classed as inactive in [1], in experiment [2], in experiment [3], in [4], in experiment [5] and in experiment [6]. The compound was classed as inactive in [7], in [8], in [9], in [10], in experiment [20] and in experiment [11]. Also, the outcome in [12], in experiment [13], in [14], in [16], in [17] and in experiment [18] was inactive. Also, the result in experiment [19] was inactive. Also, in [15], the AC50 was 26.2 µM (active).

For the origin of these results see PubChem BioAssay (EPA / NIEHS).
